Results published in PubChem BioAssay (NCI).
About 83,000 compounds went through this panel and 20% of them were active in at least one assay; those are over-represented in the sample as a whole.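 Plates (96-well) were seeded with cells, treated with compound at one concentration, and incubated for 48 hours before percent growth was determined.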 Values without a mark were called inactive. Active and inactive are the calls of the source. Rule for the calls: active = growth percent below 10; inactive = the rest.

Assays:
Experiment in all cases: NCI-60 one-dose screen, 48 h (100 = growth as untreated, 0 = no growth, -100 = all killed)
Settings in all cases: 10 µM unless noted
[1] = system: SK-MEL-2 melanoma
[2] = system: EKVX NSCLC
[3] = system: SN12C renal
[4] = system: UO-31 renal
[5] = system: TK-10 renal
[6] = system: ACHN renal
[7] = system: CAKI-1 renal
[8] = system: A498 renal
[9] = system: CCRF-CEM leukemia
[10] = system: MOLT-4 leukemia
[11] = system: SR leukemia
[12] = system: RPMI-8226 leukemia
[13] = system: OVCAR-8 ovarian
[14] = system: OVCAR-5 ovarian
[15] = system: OVCAR-4 ovarian
[16] = system: SK-OV-3 ovarian
[17] = system: IGROV1 ovarian
[18] = system: HS 578T breast
[19] = system: NCI/ADR-RES ovarian
[20] = system: OVCAR-3 ovarian

| Structure (SMILES) | growth [1] | growth [2] | growth [3] | growth [4] | growth [5] | growth [6] | growth [7] | growth [8] | growth [9] | growth [10] | growth [11] | growth [12] | growth [13] | growth [14] | growth [15] | growth [16] | growth [17] | growth [18] | growth [19] | growth [20] |
| --- | --- | --- | --- | --- | --- | --- | --- | --- | --- | --- | --- | --- | --- | --- | --- | --- | --- | --- | --- | --- |
| CCN(CC)c1ccc(/C=N/NC(=O)c2ccc(S(N)(=O)=O)cc2)c(O)c1 | 47.2% | 15.9% | 28.3% | 7.5% (active) | 37.4% | 14.8% | 22.1% | 24% | 9.4% (active) | 11.2% | 10.5% | 38.3% | 13.1% | 50% | 32.6% | 32.2% | 17.6% | 54.3% | 18% |  |
| Cc1ccc2c(n1)C(=O)C(Cl)=C(Nc1ccc(C(C)C)cc1)C2=O | 71.2% | -0.749% (active) | 46.4% | -65.3% (active) | 145% | -77.2% (active) | 77.3% | 133% | 3.85% (active) | 4.3% (active) | 3.93% (active) | -21.7% (active) | 8.76% (active) | 103% | -74% (active) | 106% | -53% (active) | 55.6% | 49.9% | -55.7% (active) |
| O=S(=O)(Oc1ccc(-c2cn3ccsc3n2)cc1)c1cccc(C(F)(F)F)c1 | 101% | 94.3% | 104% | 93.1% | 98.7% | 98.4% | 89.9% | 86.8% | 100% | 97.6% | 95.2% | 97.5% | 101% | 107% | 96.5% | 108% | 107% | 102% | 108% |  |
| CN1CCN(CCNc2nc(-c3cccc(NS(=O)(=O)c4cccc5c(N(C)C)cccc45)c3)cs2)CC1 | 103% | 50% | 58.9% | 56.8% | 90.7% | 72.5% | 58.6% | 67.5% | 60.1% | 44.6% | 23.4% | 35.8% | 75.9% | 90.3% | 71.5% | 91.6% | 78.5% | 87.9% | 86.9% |  |
| COc1cc2cc(Oc3ccc(NC(=O)c4cc(C(F)(F)F)cc(C(F)(F)F)c4)cc3)c(C)nc2cc1OCCN1CCOCC1 | 101% | 57.7% | 83% | 55.8% | 105% | 77.3% | 52.8% | 55% | 45% | 66.1% | 20.6% | 24.6% | 80.1% | 95.7% | 48.8% | 87.5% | 85.6% | 36.7% | 62.4% | 78.9% |
| Cc1csc(/N=C(N)/N=C(\N)c2cccnc2)n1 | 68.2% | 82.8% | 80.1% | 77.7% | 116% | 78.4% | 60.1% | 59.6% | 79.2% | 83% | 45.7% | 86.1% | 89.7% | 92.5% | 98.9% | 77.8% | 67.9% | 78.8% | 48.4% | 66.7% |
| COc1ccc(/C=N\NC(=O)c2cnn(CC(O)c3ccccc3)c2N)cc1OCc1ccc(Cl)cc1 (stereo unspecified) | 92.9% | 79.1% | 84.4% | 87.4% | 101% | 58.6% | 71% | 48% | 72.6% | 62.4% | 65.8% | 65.5% | 74% | 79.9% | 74.1% | 93.8% | 91.9% | 43.2% | 72.2% |  |
| COc1ccc(NC(=O)CCCCCCNC(=O)C(O)(O)C(F)(F)F)cc1 | 12.7% | 61.7% | 59.9% | 37.7% | 6.59% (active) | 20.2% | 26% | 41.8% | 26.2% | 21% | 15% | 25.1% | 22.3% | 31.3% | 77.7% | 4.07% (active) | 62.4% | 56.9% | 49.8% | 49.1% |
| C#Cc1nc(/C=C\CCCCCCC(=O)NO)cs1 | 92.1% | 82.9% | 80.9% | -76.2% (active) | 42% | 11.3% | -20.2% (active) | 34.2% | -40.5% (active) | -24.6% (active) | -19.7% (active) | -1.07% (active) | 40.9% | 45.7% | 69.9% | 91.6% | -68.2% (active) | 64.9% | 13.1% |  |
| COc1cc2cc(Oc3ccc(NC(=O)Nc4ccc(F)c(C(F)(F)F)c4)cc3)c(C)nc2cc1OCCN(C)C | 115% | 97.6% | 96.4% | 86.6% | 106% | 106% | 85.1% | 93.6% | 15.8% | 89.5% | 1.94% (active) | 80.2% | 102% | 137% | 112% | 116% | 101% | 108% | 41.2% |  |
| C#C[C@]1(O)CC[C@H]2[C@@H]3CC=C4c5sc(N6CCN(C)CC6)nc5CC[C@]4(C)[C@H]3CC[C@@]21C | 36.8% | 68.5% | 76.6% | 77.2% | 100% | 47.2% | 54.2% | 86% | -8.52% (active) | 1.27% (active) | 4.08% (active) | -13.3% (active) | 74.2% | 69.5% | 75.6% | 54% | 63.2% | 59.8% | 36.8% |  |
| COc1ccccc1Cn1cc(C#N)c(N)c1C(=O)c1ccc(Br)cc1 | 98.6% | 85.2% | 92.1% | 78.1% | 108% | 96.6% | 80.6% | 77.7% | 91.4% | 85.4% | 112% | 93.7% | 98.3% | 104% | 73.8% | 107% | 91.6% | 94.4% | 93.6% | 104% |
| O=C1Nc2ccc(F)cc2/C1=C\C(=O)c1ccc(NS(=O)(=O)c2ccccc2)cc1 | 115% | 82.8% | 87.2% | 70% | 130% | 74.6% | 72.9% | 115% | 8.68% (active) | 40.7% | 9.42% (active) | 67.6% | 91.1% | 107% | 93.2% | 112% | 87.2% | 110% | 96.7% |  |
| CN1CCN(c2ccc(Nc3nc(NCCNC(=O)c4ccccc4)c4sccc4n3)cc2)CC1 | 96.6% | 97.3% | 74% | 66% | 137% | 54.6% | 48.3% | 130% | 27.9% | 13.9% | 5.68% (active) | 33.4% | 62.4% | 84.1% | 55.4% | 123% | 87.9% | 81% | 91.7% | 76.9% |
| COc1cc(-c2nc(-c3ccccc3)[nH]c2-c2ccnc(NCCCNS(=O)(=O)c3ccc(C)cc3)n2)ccc1F | 104% | 74.5% | 89.3% | 78.6% | 123% | 84.6% | 105% | 84.1% | 56.9% | 45.1% | 89.4% | 54% | 83.8% | 119% | 108% | 148% | 95.2% | 107% | 89.8% | 119% |
| O=c1c2cc(-c3ccc(F)cc3F)ccc2n(O)c(=O)n1-c1cccc(C(F)(F)F)c1 | -34.3% (active) | 4.46% (active) | 0.105% (active) | 8% (active) | 1.66% (active) | 0.899% (active) | -16.4% (active) | -22.4% (active) | 15.2% | 0.581% (active) | -0.936% (active) | -19.1% (active) | 12% | 42.3% | 31.7% | -14.5% (active) | 21.2% | -0.801% (active) | 3.16% (active) |  |
